Our source for the Kd values is publication PMC5540273 (PLoS ONE, 2017).

In test [1] the test system is FLT3.
Test [2] relates to FLT4.
For test [3], the system named is GAK.
For test [4], the system named is T1, GRK2.
T1 construct: gene ADRBK1

For test [5], the system named is T2, GRK3.
T2 construct: gene ADRBK2

Test [6] has as its system GRK4.
Test [7] deals with T3, HASPIN.
T3 construct: gene GSG2

SMILES strings stand for the structures.
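Also: kd values determined as follow-up on hits from a single-replicate KINOMEscan panel screen.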

On to `COc1ccc(NC(=O)Nc2ccc(C)c(-c3ccc(C(=O)Nc4ccncc4)cc3)c2)cc1` [GSK1398475], for which the Kd in test [1] came out at 2200 nM.
On to `Cl.O=S(=O)(c1cccc(F)c1)c1ccc(Nc2ncnc3cc(Br)sc23)cc1Cl` [GSK306886], for which, in test [2], the dissociation constant Kd was more than 10000 nM.
As to `COC(=O)c1c(-c2ccccc2)c2cc(Cl)ccc2c(=O)n1Cc1ccc(S(C)(=O)=O)cc1`, the Kd in test [3] was more than 10000 nM.
On the same count and under the same terms, with `CCc1nc(-c2cccc(N(C)S(=O)(=O)c3ccccc3)c2)c(-c2ccnc(Nc3ccc(N4CCN(C(C)=O)CC4)nc3)n2)s1` [GSK1645895] the figure was 250 nM.
In the case of `CNc1nccc(-c2c(-c3ccc(F)cc3)ncn2C2CCN(C)CC2)n1` [SB-222903], the Kd in test [4] was more than 10000 nM.
As for `COc1ccc(NC(=O)c2ccc(-c3cc(-c4nnc(C)o4)ccc3C)cc2)cc1` [GW595885], the Kd in test [5] was more than 10000 nM.
Turning to `Cn1cc(-c2ccc3c(c2)CCN3C(=O)Cc2cccc(C(F)(F)F)c2)c2c(N)ncnc21` [GSK2606414], in test [6], the dissociation constant (Kd) is more than 10000 nM.
On to `Cl.Cl.c1ccc(-c2cc3ccncc3cc2OC2CCNCC2)cc1` [GSK1122999], for which binding in test [7] was characterised by a dissociation constant (Kd) of 90 nM.
For `Nc1nc(-c2cccnc2)c(-c2ccnc3ccccc23)s1` [GW684083], in test [7], the Kd stood at 650 nM.

Usually Kd stands for the equilibrium constant for the complex coming apart. The low end stands for tighter binding, the high end for weaker binding.
